Activity calls are given as the source filed them.
Columns and labels:
[1] = system: Plasmodium falciparum Sir2 (PF13_0152, Sir2A); test: Plasmodium falciparum Sir2A binding compounds – biochemical, small-molecule microarray, 635 nm fluorescence, primary screen (AID 1098); settings: fluorescence 635 nm, higher = more signal;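 note: score merges spot fluorescence intensity with its signal-to-noise ratio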
[2] = probe aDKK1 binding to arrayed compounds – biochemical, biotinylated probe, 635/667 nm fluorescence, primary screen (AID 1099); settings: small-molecule microarray, higher = more signal;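 note: score merges 667nm spot fluorescence with signal to noise across triplicate slides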
[3] = probe aCHRDL2 binding to arrayed compounds – biochemical, biotinylated probe, 635/667 nm fluorescence, primary screen (AID 1100); settings: small-molecule microarray, higher = more signal
[4] = change in splice reporter luminescence, either direction, cell-based, HEK293, spliceosome inhibition project, primary screen (AID 1101); settings: HEK293 splicing luciferase reporter, 24 h, higher = more signal, called active from +8 up or from −8 down;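 note: HEK293 cells carrying a splicing-competent luciferase reporter gene; test concentration not given here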
[5] = target: Fibroblast growth factor 10 (Homo sapiens) (UniProt O15520); test: compounds binding fibroblast growth factor 10 – biochemical, small-molecule microarray, 635 nm fluorescence, primary screen (AID 1102); settings: FGF10 binding, fluorescence 635 nm, higher = more signal
Fibroblast growth factor 10 (Homo sapiens), sequence (O15520 whole entry, looked up): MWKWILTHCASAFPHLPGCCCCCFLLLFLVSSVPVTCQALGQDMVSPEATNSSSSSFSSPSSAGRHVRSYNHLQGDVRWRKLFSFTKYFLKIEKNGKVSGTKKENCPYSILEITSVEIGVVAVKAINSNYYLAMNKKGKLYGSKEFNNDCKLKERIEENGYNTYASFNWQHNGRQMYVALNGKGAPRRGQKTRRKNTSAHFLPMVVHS

[6] = system: glycogen synthase kinase-3 (GSK3A per assay name; protocol says GSK3B); test: compounds binding glycogen synthase kinase-3 – biochemical, small-molecule microarray, 635 nm fluorescence, GSK3A, primary screen (AID 1103); settings: fluorescence 635 nm, higher = more signal; note: the record names both GSK3A and GSK3B
[7] = target: Epidermal growth factor receptor (Homo sapiens) (UniProt P00533); test: compounds binding epidermal growth factor receptor – biochemical, small-molecule microarray, 635 nm fluorescence, primary screen (AID 1104); settings: EGFR binding, higher = more signal;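 note: score merges 667 nm emission intensity with spot signal to noise over triplicate slides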
Epidermal growth factor receptor (Homo sapiens), sequence (P00533 whole entry, looked up): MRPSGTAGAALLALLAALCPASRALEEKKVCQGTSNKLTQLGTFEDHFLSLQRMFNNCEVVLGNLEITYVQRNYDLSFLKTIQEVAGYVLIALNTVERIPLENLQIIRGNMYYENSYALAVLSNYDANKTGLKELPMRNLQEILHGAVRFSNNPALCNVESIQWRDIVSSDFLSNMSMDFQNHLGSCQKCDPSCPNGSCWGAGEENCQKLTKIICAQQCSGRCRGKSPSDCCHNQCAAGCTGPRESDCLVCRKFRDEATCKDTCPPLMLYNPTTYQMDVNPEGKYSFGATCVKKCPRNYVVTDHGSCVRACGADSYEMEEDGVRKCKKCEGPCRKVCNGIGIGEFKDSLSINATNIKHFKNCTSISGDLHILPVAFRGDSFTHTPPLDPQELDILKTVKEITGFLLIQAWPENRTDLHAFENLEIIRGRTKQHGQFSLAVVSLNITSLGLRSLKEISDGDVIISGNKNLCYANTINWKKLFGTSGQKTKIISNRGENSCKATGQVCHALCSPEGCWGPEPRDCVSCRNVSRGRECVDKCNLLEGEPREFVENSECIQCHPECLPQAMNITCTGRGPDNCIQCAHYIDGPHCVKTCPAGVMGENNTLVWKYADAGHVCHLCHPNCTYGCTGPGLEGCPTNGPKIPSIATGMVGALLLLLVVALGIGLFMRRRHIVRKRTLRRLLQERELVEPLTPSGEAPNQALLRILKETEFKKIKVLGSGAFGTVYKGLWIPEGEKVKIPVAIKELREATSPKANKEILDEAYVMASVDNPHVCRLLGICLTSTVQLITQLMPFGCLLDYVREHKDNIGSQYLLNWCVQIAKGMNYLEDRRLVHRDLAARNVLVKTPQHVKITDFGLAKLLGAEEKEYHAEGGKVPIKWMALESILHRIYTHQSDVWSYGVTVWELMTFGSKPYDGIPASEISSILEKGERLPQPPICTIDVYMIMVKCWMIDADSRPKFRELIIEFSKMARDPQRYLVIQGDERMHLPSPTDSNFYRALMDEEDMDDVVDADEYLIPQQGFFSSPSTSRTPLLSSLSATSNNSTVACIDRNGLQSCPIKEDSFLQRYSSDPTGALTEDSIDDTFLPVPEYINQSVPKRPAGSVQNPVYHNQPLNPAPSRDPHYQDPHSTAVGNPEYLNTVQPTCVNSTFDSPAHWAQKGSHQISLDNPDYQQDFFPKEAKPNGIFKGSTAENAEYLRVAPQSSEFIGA

[8] = target: Follistatin-related protein 3 (Homo sapiens) (UniProt O95633); test: compounds binding follistatin-related protein 3 – biochemical, small-molecule microarray, 635 nm fluorescence, primary screen (AID 1105); settings: FSTL3 binding, higher = more signal;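 note: score merges emission near 667 nm and signal to noise per printed spot across three slides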
Follistatin-related protein 3 (Homo sapiens), sequence (O95633 whole entry, looked up): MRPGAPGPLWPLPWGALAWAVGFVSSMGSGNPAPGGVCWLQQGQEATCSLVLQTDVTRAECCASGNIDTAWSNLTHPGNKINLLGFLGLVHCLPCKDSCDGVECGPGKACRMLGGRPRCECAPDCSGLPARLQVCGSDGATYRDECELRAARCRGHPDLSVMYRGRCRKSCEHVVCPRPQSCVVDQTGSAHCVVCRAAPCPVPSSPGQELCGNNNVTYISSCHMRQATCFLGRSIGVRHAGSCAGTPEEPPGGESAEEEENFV

[9] = target: Dickkopf-related protein 1 (Homo sapiens) (UniProt O94907); test: small molecules binding DKK1 protein – biochemical, small-molecule microarray, 635 nm fluorescence scan, primary screen (AID 1106); settings: higher = more signal;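 note: score merges emission near 667 nm with signal to noise over three replicate slides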
Dickkopf-related protein 1 (Homo sapiens), sequence (O94907 whole entry, looked up): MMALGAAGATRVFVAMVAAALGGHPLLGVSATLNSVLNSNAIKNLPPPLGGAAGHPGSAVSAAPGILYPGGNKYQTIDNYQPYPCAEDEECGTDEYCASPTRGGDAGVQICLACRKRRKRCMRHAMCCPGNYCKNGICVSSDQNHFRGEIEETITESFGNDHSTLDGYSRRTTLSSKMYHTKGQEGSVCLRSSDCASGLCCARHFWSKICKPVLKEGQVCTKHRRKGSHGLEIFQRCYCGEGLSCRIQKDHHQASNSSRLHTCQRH

[10] = system: Inhibin beta A chain (activin A); test: small molecules binding activin A – biochemical, small-molecule microarray, 635 nm fluorescence scan, primary screen (AID 1107); settings: INHBA, higher = more signal;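 note: mouse activin A protein probed at 4.33 µg/mL on printed slides; score merges bound-protein fluorescence near 667 nm with spot signal-to-noise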
[11] = system: Human papillomavirus type 1a protein E7 (residues 44-93); test: small molecules binding HPV E7 44-93 – biochemical, small-molecule microarray, residues 44-93, 635 nm fluorescence, primary screen (AID 1108); settings: fluorescence 635 nm, higher = more signal;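 note: E7 fragment applied at 1 µg/mL in TBST for 1 h at 4 C; score combines spot fluorescence with its signal to noise ratio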
[12] = hepatitis C replication reporter changes, two-sided – Huh7 cells, luciferase reporter, HCV replication inhibitor project, primary screen (AID 1109); settings: Huh7 HCV replicon luciferase reporter, 48 h; higher = more signal;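 note: huh7 hepatoma cells harbouring a luciferase neomycin HCV replicon reporter; luciferase luminescence as measure of HCV replicon replication; test concentration not given here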
[13] = target: Left-right determination factor 2 (Homo sapiens) (UniProt O00292); test: small molecules binding LEFTY2 protein – biochemical, small-molecule microarray, 635 nm fluorescence scan, primary screen (AID 1110); settings: higher = more signal
Left-right determination factor 2 (Homo sapiens), sequence (O00292 whole entry, looked up): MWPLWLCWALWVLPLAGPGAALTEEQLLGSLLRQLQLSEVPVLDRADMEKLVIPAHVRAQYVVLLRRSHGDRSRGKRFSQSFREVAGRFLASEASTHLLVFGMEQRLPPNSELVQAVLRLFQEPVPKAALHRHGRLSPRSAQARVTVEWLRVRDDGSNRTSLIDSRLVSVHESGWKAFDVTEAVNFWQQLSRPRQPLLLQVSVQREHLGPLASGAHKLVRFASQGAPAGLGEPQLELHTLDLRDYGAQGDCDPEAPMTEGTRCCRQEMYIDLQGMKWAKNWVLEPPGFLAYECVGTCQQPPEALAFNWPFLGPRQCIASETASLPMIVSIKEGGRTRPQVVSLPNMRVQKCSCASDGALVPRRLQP

[14] = target: Calmodulin-1 (Homo sapiens) (UniProt P0DP23); test: small molecules binding calmodulin-1 with EGTA – biochemical, small-molecule microarray, Cy5-labelled CALM1, profiling panel (AID 1111); settings: Cy5-CALM1 binding fluorescence, higher = more signal;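 note: labelled calmodulin applied in Tris saline Tween buffer holding calcium plus EGTA and DTT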
[15] = target: Calmodulin-1 (Homo sapiens) (UniProt P0DP23); test: small molecules binding Ca-loaded calmodulin-1 – biochemical, small-molecule microarray, Cy5-labelled CALM1, plus calcium, artefact control for SMM control-protein annotation, profiling panel (AID 1112); settings: Cy5-CALM1 binding fluorescence, higher = more signal;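 note: score merges spot fluorescence with signal to noise from triplicate slides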
[16] = probe aWnt5a binding to arrayed compounds – biochemical, biotinylated probe, 635/667 nm fluorescence, primary screen (AID 1113); settings: small-molecule microarray, higher = more signal;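 note: score merges 667 nm fluorescence intensity with signal-to-noise per printed feature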
[17] = probe aShh binding to arrayed compounds – biochemical, biotinylated probe, 635/667 nm fluorescence, primary screen (AID 1114); settings: small-molecule microarray, higher = more signal;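 note: probe is biotin-labelled aShh protein from a stem cell growth factor screen; measures binding of labelled protein to compounds printed on the slide; score merges feature fluorescence at 667 nm with signal-to-noise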
[18] = probe aNog binding to arrayed compounds – biochemical, biotinylated probe, 635/667 nm fluorescence, primary screen (AID 1115); settings: small-molecule microarray, higher = more signal;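 note: probe is biotinylated aNog protein used at 0.15 µg/mL for 1 h at 4 C; z-score combines 667 nm fluorescence of each spot with its signal to noise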
[19] = target: Torsin-1A-interacting protein 1 (Homo sapiens) (UniProt Q5JTV8); test: compound microarray binding of lysate hLAP1 – cell lysate, small-molecule microarray, COS7 lysate, 635/667 nm fluorescence, primary screen (AID 1116); settings: 635 nm fluorescence, higher = more signal
Torsin-1A-interacting protein 1 (Homo sapiens), sequence (Q5JTV8 whole entry, looked up): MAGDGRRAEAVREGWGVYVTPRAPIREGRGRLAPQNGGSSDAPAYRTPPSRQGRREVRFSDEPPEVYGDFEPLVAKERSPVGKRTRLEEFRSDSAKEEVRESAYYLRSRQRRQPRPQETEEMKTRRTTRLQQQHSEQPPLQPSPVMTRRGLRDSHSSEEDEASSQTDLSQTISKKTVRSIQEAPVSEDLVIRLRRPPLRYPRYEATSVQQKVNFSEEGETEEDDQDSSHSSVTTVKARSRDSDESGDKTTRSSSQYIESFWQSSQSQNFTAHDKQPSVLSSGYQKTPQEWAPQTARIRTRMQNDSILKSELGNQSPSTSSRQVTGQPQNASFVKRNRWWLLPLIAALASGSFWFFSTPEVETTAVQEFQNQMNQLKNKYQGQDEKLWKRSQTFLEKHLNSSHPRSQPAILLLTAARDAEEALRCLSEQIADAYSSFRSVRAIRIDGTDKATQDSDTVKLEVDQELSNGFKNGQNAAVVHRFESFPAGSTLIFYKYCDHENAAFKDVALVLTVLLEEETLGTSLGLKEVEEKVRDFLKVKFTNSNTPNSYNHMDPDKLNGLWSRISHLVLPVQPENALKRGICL

[20] = target: Alpha-bungarotoxin (Bungarus multicinctus) (UniProt P60615); test: compounds binding labelled alpha-BTX control protein – biochemical, small-molecule microarray, Alexa647 label, 635/667 nm fluorescence, artefact control for SMM control protein annotation, profiling panel (AID 1117); settings: alpha-BTX-A647 binding fluorescence, higher = more signal
Alpha-bungarotoxin (Bungarus multicinctus), sequence (P60615 whole entry, looked up): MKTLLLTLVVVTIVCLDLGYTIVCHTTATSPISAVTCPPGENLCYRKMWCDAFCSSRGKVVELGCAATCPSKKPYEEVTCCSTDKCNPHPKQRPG

Row | Structure (SMILES) | composite z-score [1] | composite z-score [2] | composite z-score [3] | z-score [4] | composite z-score [5] | composite z-score [6] | composite z-score [7] | composite z-score [8] | composite z-score [9] | composite z-score [10] | composite z-score [11] | z-score [12] | composite z-score [13] | composite z-score [14] | composite z-score [15] | composite z-score [16] | composite z-score [17] | composite z-score [18] | composite z-score [19] | composite z-score [20]
1 | Cc1cc(C)c(C(O)C2C=CC3C(=O)NC(=O)C3N2Nc2ccccn2)c(C)c1 (stereo not given) | -0.0405 | 0.118 | 0.862 | 1.43 (inactive) | 0.158 | 0.22 | -0.373 | 0.547 | -0.669 | 0.838 | 1.22 | 0.544 | -0.318 | 0.62 | 0.153 | -0.0596 | 0.0469 | 1.63 | 0.849 | 0.0525
2 | O=C1C2C=CC(C(O)CCc3ccccc3)N(Nc3ccccc3)C2C(=O)N1c1ccccc1 (stereo not given) | 0.692 | 1.18 | 1.29 | 0.35 (inactive) | 0.714 | 1.26 | -0.0133 | 0.425 | -0.194 | 0.205 | 0.0852 | 0.123 | -0.231 | 2.65 | 1.4 | 0.0797 | 0.382 | 1.11 | 2.2 | 3.09
3 | NC(=O)NCC#Cc1ccc2c(c1)[C@]1(C(=O)N2)[C@H](c2ccccc2OCCO)N2[C@H](c3ccccc3)[C@H](c3ccccc3)OC(=O)[C@H]2[C@@H]1C(=O)N1CCCCCCC1 | 1.68 | 2.88 | 1.73 | -0.308 (inactive) | 0.91 | 1.35 | 1.42 | 1.6 | 1.26 | 1.88 | 1.43 | -0.968 | 1.34 | 2.9 | 1.55 | 1.18 | 0.728 | 3.1 | 4.58 | 3.37
4 | COc1ccc([Si](C)(C)[C@H]2[C@H](CCO)O[C@@]3(C(=O)N(Cc4ccccc4)c4ccc(N5C(=O)COc6ccccc65)cc43)[C@@H]2C)cc1 | 1.12 | 0.0649 | 0.521 | -1.56 (inactive) | 0.305 | -0.965 | -0.5 | -0.207 | -0.214 | 0.241 | -1.13 | -4.64 | 0.206 | 1.44 | 1.12 | -0.136 | 0.108 | -0.487 | 0.216 | 0.662
5 | O=C1OCCC=C[C@H]2OC34C=CCN(CCN5CCOCC5)C(=O)[C@H]3N(CCO)C(=O)[C@@H]4C12 (stereo not given in full) | -0.378 | -0.507 | -0.771 | -0.197 (inactive) | 0.217 | -0.594 | -0.803 | -0.0836 | 0.794 | 0.612 | -1.74 | 0.18 | 0.601 | -1.72 | -1.21 | -0.181 | -0.338 | -0.467 | 0.0029 | -1.01
6 | O=P(NCC1(CC2(c3ccccc3)CO2)CC1)(c1ccccc1)c1ccccc1 (stereo not given) | 1.57 | 0.29 | 1.02 | -1.45 (inactive) | -0.686 | -1.49 | -1.28 | -1.37 | -0.915 | 0.758 | -0.498 | -1.17 | -1.79 | -0.0905 | 0.388 | -0.0384 | 0.826 | -0.45 | -0.225 | -0.879
7 | C=CCN1C(=O)[C@@]2(O[C@@H](CCO)[C@H]([Si](C)(C)c3ccc(OC)cc3)[C@H]2C)c2cc(N3C(=O)COc4ccccc43)ccc21 | 1.16 | -0.447 | -0.0458 | -3.26 (inactive) | 0.993 | 0.324 | -0.289 | 0.193 | -0.609 | -0.145 | 1.33 | -5.18 | 0.345 | 0.695 | -0.334 | 0.149 | -0.0626 | -0.292 | 1.16 | 0.445
8 | CC(C)C[C@@H]1NC(=O)[C@@H]2C[C@H](C(=O)NCCCCN(C)C)[C@H](c3ccc(O)cc3)N2C1=O | 0.791 | 0.147 | 0.874 | 0.619 (inactive) | -1.42 | -0.439 | -1.29 | -0.401 | -0.283 | -0.134 | -0.256 | -0.556 | -1.58 | -0.685 | 0.33 | -0.0977 | -0.0553 | -0.0791 | 0.864 | -0.318
9 | O=C1C[C@@](C(=O)O)(c2ccc([N+](=O)[O-])cc2)[C@@H](c2ccc(CO)cc2I)N1CC12CC3CC(CC(C3)C1)C2 | 0.816 | 1.23 | 1.13 | -0.0388 (inactive) | 0.248 | 0.48 | 0.12 | 0.206 | -1.1 | 0.723 | 0.997 | -3.31 | -0.44 | 1.67 | 0.889 | 0.0206 | 0.0434 | 0.108 | 0.817 | 2.3
10 | C=CC[C@@]1(C(N)=O)N=C(c2ccc(OCCCO)cc2)O[C@@H]1c1ccccc1N=[N+]=[N-] | 1.61 | 1.36 | 1.14 | -0.0133 (inactive) | 0.63 | 0.649 | 0.0347 | 0.0562 | 1.16 | 1.38 | -0.42 | 1.51 | 0.362 | -0.151 | -0.471 | 0.0825 | -0.148 | 1.1 | 2.04 | 0.673

Source: PubChem BioAssay
